Out of some 330,000 compounds screened, about 1,900 (0.58%) were called active. Inconclusive results (about 4%) are left out. Cut-off read from the data, not from the text of the source: inconclusive = inhibition above about 70% without an active follow-up result; inactive = below that. The list is a sample of the results. Entries with a potency or affinity are not part of this list.

The test is described as follows: M. tuberculosis growth inhibition, HTS (AID 449762).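 Note: bacterial growth assessed after seven days of incubation.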 The following applies: M. tuberculosis H37Rv growth inhibition, 7H9 media; at 25 µM; active compounds read high.
A word on the inhibition: it is the change of the read-out against control, counted positive when it falls. Take `COc1ccc(/C=N/Nc2nc(N3CCCC3)nc(N3CCCC3)n2)cc1`: the inhibition is -3.33% (inactive).
In the case of `Oc1ccc(/C=N/Nc2cc(N3CCCC3)nc(N3CCCC3)n2)cc1`, the inhibition was 4.32% (inactive).
The figure for `CCN(CC)C(=O)CSc1nc2[nH]ncc2c(=O)[nH]1` is -0.87% (inactive); for `Cc1ccc(C)c2c1[nH]c1ccccc12` it is 6.73% (inactive); for `COc1cc2[nH]c3ccccc3c2cc1C` it is -8.31% (inactive).
In the case of `O=c1oc(CCO)cc2ccc(Br)cc12`, the inhibition is 9.08% (inactive).
Take `COc1ccccc1NC(=O)c1c[nH]c2ccccc12`: the inhibition is 0.76% (inactive).
Consider `O=C(CCN1C(=O)/C(=C/c2ccccc2Cl)SC1=S)N1CCOCC1`, for which the inhibition was 69% (inactive).
On to `O=C(CCN1C(=O)/C(=C/C=C/c2ccccc2)SC1=S)Nc1ccccn1`, for which the inhibition was -4.47% (inactive).
The figure for `Cc1ccc(/C=C2\SC(=S)N(CCCC(=O)Nc3ccccn3)C2=O)cc1` is 0.58% (inactive); for `CN1CCN(C(=O)CCN2C(=O)/C(=C/c3ccccc3Cl)SC2=S)CC1` it is 49.8% (inactive); for `COC(=O)c1ccc(NC(=S)NC(=O)c2cccnc2)cc1` it is -0.36% (inactive).
With `COc1ccccc1-n1c(O)c(C=NCCN2CCNCC2)c(=O)[nH]c1=O` the figure was -7.53% (inactive).
With `COC(=O)c1ccc(NC(=O)c2ccc3nccnc3c2)cc1` the figure was -7.47% (inactive).
For the compound `CCN(CC)S(=O)(=O)c1ccc(S(=O)(=O)Nc2c(C)nn(C)c2C)cc1`, the inhibition is -5.92% (inactive).
Regarding `COc1ccc(-c2c(C(F)(F)F)oc3cc(OCC(=O)Nc4ccccc4C(F)(F)F)ccc3c2=O)cc1OC`, the inhibition is 10.6% (inactive).
The figure for `CSc1nncc(-c2ccccc2)n1` is -0.45% (inactive); for `O=C(Cc1ccc(F)cc1)N1CCC(N2CCC(C(=O)N3CCOCC3)CC2)CC1` it is 4.87% (inactive).
Take `CCCCn1nnc(NC(=O)CCC)n1`: the inhibition is -12.6% (inactive).
In the case of `OC1(c2ccccc2)CCN(Cc2ccccc2)C2CCCCC21` (configuration not stated), the inhibition was -3.63% (inactive).
As to `OC(c1ccccc1)C1CN(Cc2ccccc2)CCC1(O)c1ccccc1` (configuration not stated), the inhibition is 2.62% (inactive).
With `CN1C(C(=O)NCc2ccc(OC(F)(F)F)cc2)CC2Cn3c(nc4ccccc43)C21` (configuration not stated) the figure was -3.09% (inactive).
With `CN1C(C(=O)NCc2ccc(OC(F)(F)F)cc2)CC2Cn3c(nc4cc5ccccc5cc43)C21` (configuration not stated) the figure was 57.5% (inactive); with `Cc1ccc(S(=O)(=O)N[C@H](C(=O)N2CCC(C(=O)N[C@@H](CCC(N)=O)C(=O)O)CC2)C(C)C)cc1`, -8.96% (inactive).
On to `CN1CCN2c3ncccc3Cc3ccccc3[C@@H]2C1`, for which the inhibition is 8.88% (inactive).
The figure for `CN1CCN2c3ncccc3Cc3ccccc3C2C1` (configuration not stated) is -1.61% (inactive); for `O=C(c1cc(C(=O)N2CCOCC2)c2nc3ccccc3n2c1)c1ccccc1O` it is 1.28% (inactive); for `COc1ccc(C(=O)CSc2nnc(CNc3ccc(F)cc3)o2)cc1` it is 15.6% (inactive).
As to `COc1ccc(C(=O)CSc2nnc(CNc3ccc(C)cc3C)o2)cc1`, the inhibition was -7.42% (inactive).
The figure for `C=CCNC(=O)COC(=O)c1ccc(Sc2nncn2C)c([N+](=O)[O-])c1` is -2.55% (inactive); for `COc1ccc(CC(=O)N(Cc2ccccc2)c2ccc(C)cc2)cc1S(=O)(=O)N1CCOCC1` it is 4.3% (inactive); for `CCOC(=O)CCc1cnccc1-c1cccc(OC)c1O` it is 4.79% (inactive).
As to `CCCN1C(=O)N(c2cccc(C)c2)C(C)(O)CC1(C)C` (configuration not stated), the inhibition was 0.42% (inactive).
The figure for `O=C(c1cccc(C(F)(F)F)c1)N1CCN(C2CCCCC2)CC1` is 6.41% (inactive).
The figure for `CC[N+](C)(C)CC/C=C1/c2ccccc2Sc2ccc(Cl)cc21` is -9.06% (inactive); for `CN(C)CC/C=C1/c2ccccc2Sc2ccc(Cl)cc21` it is 39% (inactive); for `CN(CCOc1ccc(-c2ccn(S(=O)(=O)c3ccc(Cl)cc3)n2)cc1)c1ccccn1` it is 7.05% (inactive).
With `Cc1ccc(-c2noc(CCC(=O)N3CCCc4ccccc43)n2)cc1` the figure was 6.56% (inactive).
Turning to `CCOC(=O)c1c(NC(=O)COC(=O)Cc2n[nH]c(=O)c3ccccc23)sc(C(=O)NC)c1C`, the inhibition is -12.1% (inactive).
The figure for `O=[N+]([O-])c1cccc(-c2nc(-c3ccccc3)c(-c3cccs3)[nH]2)c1` is 1.45% (inactive); for `O=[N+]([O-])c1cccc(-c2nc(-c3cccs3)c(-c3cccs3)[nH]2)c1` it is 1.58% (inactive).
As for `CC1=NN(c2ccccc2)C(=O)/C1=C/c1ccc[nH]1`, the inhibition was 1.35% (inactive).
Consider `CN(C)c1ccc(C=C2C(=O)OC(C)(C)OC2=O)cc1`, for which the inhibition was 2.97% (inactive).
Consider `COc1cc2cc(Oc3ccc4ccc(=O)oc4c3)c(=O)oc2cc1O[C@@H]1O[C@H](CO)[C@@H](O)[C@H](O)[C@H]1O`, for which the inhibition was -3.36% (inactive).
Turning to `CC(C)(C)C1CCC2(CC1)Nc1cccc3cccc(c13)N2`, the inhibition is 28.8% (inactive).
The figure for `c1cc2c3c(cccc3c1)NC1(CCCCC1)N2` is -8.51% (inactive); for `Cc1cc(C(=O)N2CCN(Cc3ccccc3)CC2)on1` it is 4.33% (inactive); for `CN1C(=O)N(C)C2(c3ccccc3)Nn3c(s/c(=C/c4ccccc4F)c3=O)=NC12c1ccccc1` (configuration not stated) it is 1.37% (inactive).
The figure for `CCCC(C)C(=O)Nc1ccccc1C(=O)OCC` (configuration not stated) is -6.12% (inactive); for `CC1=C(C#N)C(c2cccnc2)C2=C(CC(c3ccc(Cl)cc3)CC2=O)N1` (configuration not stated) it is 49.6% (inactive); for `COc1ccc(C2C(C#N)=C(C)NC3=C2C(=O)CC(C)(C)C3)cc1` (configuration not stated) it is 2.98% (inactive).
Regarding `Cc1ccc(C[n+]2ccccc2)cc1`, the inhibition was -0.58% (inactive).
Take `Cc1nc2ccccn2c1P(=Nc1ccccc1)(N(C)C)N(C)C`: the inhibition is -7.51% (inactive).
Consider `COC(=O)[C@@H]1C[C@@]2(O)[C@@H](O)[C@@H](O)[C@@H](O)C[C@H]2N1Cc1ccc(C(F)(F)F)cc1`, for which the inhibition is -13% (inactive).
On to `CCOC(=O)c1ccc(-c2c(-c3ccc4c(c3)OCO4)noc2-c2ccsc2)cc1F`, for which the inhibition was 7.75% (inactive).
In the case of `CCOC(=O)c1ccc(-c2c(-c3cc(OC)c(OC)c(OC)c3)noc2C)cc1F`, the inhibition was 8.43% (inactive).
With `CCCOc1ccc(N2CC(C(=O)Nc3ncccc3C)CC2=O)cc1` (configuration not stated) the figure was 25.7% (inactive); with `O=C1CCc2cc(S(=O)(=O)NC(Cc3ccccc3)C(=O)NCCC3=CCCCC3)ccc2N1` (configuration not stated), -6.41% (inactive).
The figure for `COc1ccccc1Cn1c(=S)[nH]c2cc(C(=O)NCC3CCCO3)ccc2c1=O` (configuration not stated) is 2.37% (inactive); for `CC(=O)N1CCc2c(sc(NC(=O)C3CC3)c2-c2nc3ccccc3s2)C1` it is 15.3% (inactive).
Turning to `CC(=O)Nc1scc(C)c1-c1nc2ccccc2s1`, the inhibition is 26% (inactive).
The figure for `Cc1ccccc1NC(=O)Cn1c(C)nc2ccc(NC(=O)C3CC3)cc2c1=O` is 2.87% (inactive); for `NS(=O)(=O)c1ccc(N2N=C(c3ccccc3)CC2c2ccccc2)cc1` (configuration not stated) it is 16.9% (inactive); for `NS(=O)(=O)c1ccc(N2N=C(c3ccccc3)CC2c2ccc(F)cc2)cc1` (configuration not stated) it is 12.8% (inactive).
As for `O=C(O)c1ccccc1C(=O)NCCc1c(C(=O)O)[nH]c2ccc(Cl)cc12`, the inhibition was 7.67% (inactive).
The figure for `COc1cccc(NC(=O)CSc2nc3ccccc3c(=O)n2CCCC(=O)NCCCN2CCOCC2)c1` is -10.7% (inactive); for `CCOC(=O)c1ccc(NC(=S)NCCc2ccc(OC)c(OC)c2)cc1` it is 47.4% (inactive); for `CCOC(=O)c1ccc(NC(=O)Nc2ccc(F)cc2)cc1` it is 0.77% (inactive).
Regarding `O=C(O)C1CCN(c2ccc(S(=O)(=O)N3CCOCC3)cc2[N+](=O)[O-])CC1`, the inhibition was -9.82% (inactive).
For `Cn1cnc(C(=O)NC2CCN(C(=O)OC(C)(C)C)CC2)c1C(=O)NC1CCN(C(=O)OC(C)(C)C)CC1`, the inhibition was -7.54% (inactive).
With `CCn1c(N2CCN(C(=O)/C=C/c3ccccc3)CC2)nc2ccccc21` the figure was 6.08% (inactive); with `CC(C)Cn1c(N2CCN(C(=O)c3cccs3)CC2)nc2ccccc21`, -9% (inactive).
For the compound `CSc1nc2ccccc2n1CC(=O)Nc1c(C)n(C)n(-c2ccccc2)c1=O`, the inhibition is -4.84% (inactive).
With `CCOc1ccc(CN2C(=O)c3ccccc3C2C(=O)NC(C)CC)cc1OC` (configuration not stated) the figure was 2.03% (inactive); with `O=C(NCc1ccco1)c1ccc(-c2ccccc2Cl)o1`, -1.96% (inactive).
The figure for `COc1ccc(CCC(=O)OC(C)C(=O)c2ccc(C)cc2)cc1` (configuration not stated) is -2.54% (inactive); for `COc1ccc(Sc2ncnc3onc(C)c23)cc1` it is 3.37% (inactive); for `Cc1noc2ncnc(Sc3c(Cl)cccc3Cl)c12` it is 47.8% (inactive).
The figure for `O=C(O)/C=C/C(=O)Nc1ccccc1-c1ccccc1NC(=O)/C=C/C(=O)O` is 3.08% (inactive); for `CCn1nc(C)c(CCC(=O)O)c1C` it is 4.75% (inactive).
For `Cc1ccc(/C=C/C(=O)OCC(=O)NCCc2ccc(S(N)(=O)=O)cc2)o1`, the inhibition is -0.03% (inactive).
The figure for `COc1cccc(/C=N/Nc2ncnc3scc(-c4ccccc4)c23)c1OC` is 8.3% (inactive); for `COc1ccc(/C=N/Nc2ncnc3scc(-c4ccccc4)c23)cc1OC` it is -0.49% (inactive).
With `CC1CCCCN1C(=O)Nc1ccccc1Cl` (configuration not stated) the figure was -0.25% (inactive); with `O=S(=O)(c1ccc(S(=O)(=O)N2CCN3CCCC3C2)cc1)N1CCCC1` (configuration not stated), -15.1% (inactive).
The figure for `CCOC(=O)c1sc(NC(=O)CSc2nc3ccccc3s2)c(C(=O)OCC)c1C` is 12.6% (inactive).
For the compound `CCc1c(O)cc2n(c1=O)-c1ccc(Cl)cc1C2(C)C`, the inhibition is -2.84% (inactive).
Consider `Cc1c(O)cc2n(c1=O)-c1ccc(Cl)cc1C2(C)C`, for which the inhibition is -11.1% (inactive).
With `Cc1ccsc1C1Nc2ccc3ncccc3c2C2=C1C(=O)CCC2` (configuration not stated) the figure was 2.32% (inactive); with `O=C(Nc1ccc(Cl)cn1)Nc1ccccc1F`, -4.27% (inactive); with `COCCn1c(=NC(=O)c2cc(Cl)sc2Cl)sc2cc(S(N)(=O)=O)ccc21`, -0.08% (inactive).
For the compound `C=CCn1c(=NC(=O)c2cc(Cl)sc2Cl)sc2cc(S(N)(=O)=O)ccc21`, the inhibition is -3.02% (inactive).
